In PubChem BioAssay AID1259418 (Broad Institute, 2018) one finds max activity data, which are given here for 74 compounds.

Out of some 3,400 compounds screened, about 840 (25%) were called active. Another 11% or so got no clear call; they are omitted. Not all results are given here. Results with a measured potency or affinity are listed apart. A number with no mark means an inactive call.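 How the source made its calls: active means fitted half-maximal concentration of signal decrease at or below twice the sample's top tested concentration; inconclusive means flat curve between -70 and -30 percent, or poor fit; inactive means flat within 30 percent, signal rise, or potency above limit.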

This experiment can be described thus: inhibitors of Toxoplasma growth in IFN-γ-primed HeLa – cell-based, ME49Luc, luciferase, 72 h, dose response (AID 1259418). As to conditions: T. gondii ME49Luc in IFN-y HeLa, stronger effect = lower value, -100% = high-dose IFN-γ control wells; at 19.5 µM unless noted.
Turning to `CN(C)Cc1noc2c1CN(Cc1nccn1C)CC2`, the max activity was 50.1%. Turning to `COc1cc(NC(=O)CN2CCC3(CC2)N=C(c2cccc(C)c2)C(=O)N3)cc(OC)c1`, the max activity was -9.06% [at 2.6 µM]. As for `Cc1ccc(-c2nc(Cn3nnc(-c4nc(-c5ccc6c(c5)OCO6)no4)c3C)c(C)o2)cc1`, the figure is 17.5% [at 0.68 µM]; as for `COc1cc(OC)cc(C(=O)N2CCC3(CC2)Nc2ccc(Cl)cc2-n2cccc23)c1`, -6.3% [at 5 µM]; as for `COc1ccccc1N1CCN(c2nc(-c3ccc(Cl)cc3)nc3ccccc23)CC1`, 8.55% [at 5 µM]. For `Cc1noc(C)c1C1CCCN1C(=O)Cn1nc(C(F)(F)F)cc1C` (centres undefined) the value was -9.96% [at 0.35 µM]; for `COc1ccc(-c2nc(N3CCN(Cc4ccccc4)CC3)c3ccccc3n2)cc1`, 20.1%.

As for `COc1ccc(-c2nc(N3CCCCCC3)c3ccccc3n2)cc1`, the max activity is 11.2% [at 0.16 µM].

For `COc1ccc(-c2nc(N3CCC(N4CCCCC4)CC3)c3ccccc3n2)cc1`, the max activity was -13.2% [at 10 µM].

`COc1ccc(-c2nc(N3CCCC3)c3ccccc3n2)cc1`: the max activity was -15.5% [at 2.6 µM].

With `Clc1ccc(-c2nc(N3CCC4(CC3)OCCO4)c3ccccc3n2)cc1`, the max activity was -8.6% [at 10 µM].

Turning to `COc1ccc(-c2nc(N3CCN(c4ccc(OC)cc4)CC3)c3ccccc3n2)cc1`, the max activity was 51.6%. As for `COc1ccc(-c2nc(N3CCCCC3)c3ccccc3n2)cc1`, the max activity is 24.4%. For `COc1ccc(-c2nc(N3CCN(c4ccccc4)CC3)c3ccccc3n2)cc1` the value was 18.5%; for `CCc1ccc(C(=O)N2CCC3(CC2)Nc2cc(OC)ccc2-n2cccc23)cc1`, 8.15% [at 0.68 µM]; for `CC(=O)N1CCC(N(C)Cc2cc(C(C)(C)C)n[nH]2)CC1`, 35.9%. For `COc1ccc(-c2noc(-c3nnn(Cc4nc(-c5ccccc5OC)oc4C)c3C)n2)cc1` the value was 15.5% [at 5 µM]; for `COc1cc(OC)cc(C(=O)N2CSC[C@@H]2C(=O)NCCc2csc(-c3ccccc3)n2)c1`, 23.7%; for `COc1ccc(-c2nc3c(s2)CN(S(=O)(=O)c2cc(OC)ccc2OC)CC3)cc1`, 28%. As for `COc1cccc(-c2nc3c(s2)CN(S(=O)(=O)c2cccc(C)c2)CC3)c1`, the figure is -6.22% [at 2.6 µM]. As to `CCc1ccccc1S(=O)(=O)N1CCc2nc(-c3cccc(OC)c3)sc2C1`, the max activity was -7.33% [at 0.35 µM]. For `CCc1ccccc1S(=O)(=O)N1CCc2nc(-c3ccccc3)sc2C1` the value was 115% [at 10 µM]; for `COc1cccc(-c2nc3c(s2)CN(S(=O)(=O)c2ccccc2Cl)CC3)c1`, 5.54% [at 10 µM]; for `COc1cccc(-c2nc3c(s2)CN(S(=O)(=O)c2cc(C)cc(C)c2)CC3)c1`, -33.8% [at 0.16 µM]. For `COc1ccc(-c2nc3c(s2)CN(S(=O)(=O)c2cccc(Cl)c2C)CC3)cc1` the value was 10.3% [at 10 µM]. For the compound `COc1ccc(S(=O)(=O)N2CCc3nc(-c4cccc(OC)c4)sc3C2)cc1`, the max activity was -10.4% [at 0.16 µM]. Consider `Cc1ccc(-c2nc(CSc3nc4c(c(=O)[nH]3)CN(Cc3ccc(Cl)cc3)CC4)c(C)o2)cc1`, for which the max activity is 23.9%.

Take `O=C(Cn1cccc1-c1nc(-c2ccc(Cl)cc2)cs1)N1CCC2(CC1)OCCO2`: the max activity was -6.36% [at 10 µM]. `O=C1CCc2cc(S(=O)(=O)N3CCN(c4ccc(F)cc4)CC3)cc3c2N1CCC3`: the max activity is 10.7% [at 2.6 µM]. As for `CCOC(=O)c1cccc(NC(=O)Nc2ccc(-c3nc(-c4ccc(C)cc4)co3)cc2)c1`, the figure is 67.3%; as for `COc1ccc(-c2nc3c(s2)CN(C(=O)Nc2ccc(Br)cc2)CC3)cc1`, 26.4% [at 10 µM]. On to `Cc1nc(-c2ccccc2)sc1C(=O)Nc1ccc(-n2c(C)nc3ccccc3c2=O)cc1`, for which the max activity is -25.8%. As for `CC1CCN(C(=O)c2ccc(-c3csc(C4CC4)n3)cc2)CC1`, the figure is 6.7%; as for `CCN1C(=O)CCc2cc(NC(=O)Cc3c(F)cccc3Cl)ccc21`, 7.81%; as for `O=C(Nc1ccc(-c2nc(-c3ccccc3)co2)cc1)c1ccc(Br)o1`, 25.6%.

For the compound `Cc1ccc2c(c1C)-n1cccc1C1(CCN(C(=O)c3cccs3)CC1)N2`, the max activity is -15.1% [at 5 µM]. Consider `COc1ccc(-c2nc(N3CCC(C)CC3)c3ccccc3n2)cc1`, for which the max activity was 21.8%. As for `COc1ccc(OCC(=O)N2CCC[C@@H]2C(=O)NCCc2csc(-c3ccccc3)n2)cc1`, the figure is 10.2% [at 0.16 µM]; as for `COc1ccc(N2CCN(CCNc3nc(-c4ccc(Cl)cc4)nc4ccccc34)CC2)cc1`, 22% [at 0.68 µM]; as for `COc1ccc(-c2nc(NCCCN3CCCC3)c3ccccc3n2)cc1`, 15.7%.

As for `COc1ccc(-c2nc(NCCCN3CCN(c4cc(C)ccc4C)CC3)c3ccccc3n2)cc1`, the max activity was 21.7%. As for `COc1ccc(-c2nc(NCCCN3CCN(c4ccc(F)cc4)CC3)c3ccccc3n2)cc1`, the figure is -17.2% [at 0.35 µM]; as for `CCCN1CCN(CCCNc2nc(-c3ccc(Cl)cc3)nc3ccccc23)CC1`, -50.1% [at 1.35 µM]. As for `COc1ccc(-c2nc(NCCN3CCN(c4ccc(OC)cc4)CC3)c3ccccc3n2)cc1`, the figure is 15.4% [at 0.16 µM]; as for `O=C(NCCc1csc(-c2ccccc2)n1)[C@H]1CCCN1C(=O)c1cccc(Cl)c1`, -10.8% [at 0.35 µM]; as for `Cc1cccc(-c2nc(Cn3nnc(-c4nc(-c5cccc(F)c5)no4)c3C)c(C)o2)c1`, -7.79% [at 1.35 µM].

In the case of `COc1ccccc1-c1nc(Cn2nnc(-c3nc(-c4ccccc4C)no3)c2C)c(C)o1`, the max activity is 11.1% [at 0.16 µM]. With `COc1ccc(-c2nc(NCc3ccccc3Cl)c3ccccc3n2)cc1`, the max activity is 7.56% [at 0.16 µM]. As for `COc1ccccc1CNC(=O)CC1N=C2c3ccccc3N=C(SCC#N)N2C1=O` (centres undefined), the figure is 42.4% [at 10 µM].

For `COc1cc(OC)cc(-c2noc(-c3nnn(Cc4nc(-c5ccc(C)cc5)oc4C)c3C)n2)c1`, the max activity was 10.5% [at 0.16 µM]. On to `CC1CCCCN1C(=O)c1ccnn1-c1ccc2ccc(-c3ccccc3)cn12` (centres undefined), for which the max activity was 31.6%. As for `Cc1ccc(NC(=O)N2CCN(Cc3nc(-c4ccccc4C)oc3C)CC2)cc1C`, the figure is 8.71% [at 0.68 µM].

As to `COc1ccc(-c2nc(NCCCN3CCC(Cc4ccccc4)CC3)c3ccccc3n2)cc1`, the max activity was -19.1% [at 0.35 µM]. Take `CCC(CN1CCOCC1)Nc1nc(-c2ccc(OC)cc2)nc2ccccc12` (centres undefined): the max activity was 27.4%. As for `O=C(NCCc1c[nH]c2ccccc12)c1cc(-c2ccccn2)nc2ccccc12`, the max activity is 15.3% [at 0.68 µM]. For `CCCc1ccc(S(=O)(=O)N2CCc3nc(-c4ccc(OCC)cc4)sc3C2)cc1` the value was 88.1%; for `Cc1ccc(CN2CC[C@H]3CO[C@@H](CNC(=O)C4CC4)[C@@H]3C2)cc1`, 18.5%; for `O=C1N(CC2CC2)CCC12CCCN(Cc1cncc(Cl)c1)CC2` (centres undefined), 33.7%. As for `COc1cccc(N(Cc2nc(-c3ccc(OC(C)C)cc3)oc2C)S(=O)(=O)c2ccccc2)c1`, the figure is 4.32% [at 10 µM]; as for `COc1cccc(N(Cc2nc(-c3ccc(C)cc3)oc2C)S(=O)(=O)c2ccccc2)c1`, -10.4% [at 10 µM]; as for `COc1ccc(CNC(=O)CC2N=C3c4ccccc4N=C(SCc4cc(=O)n5ccccc5n4)N3C2=O)cc1` (centres undefined), 19.7% [at 2.6 µM]. As for `CCOC(=O)c1c(C)[nH]c(-c2ccccc2)c1-c1ccccc1`, the figure is 20.8% [at 10 µM]. On to `CCc1ccc(NC(=O)Nc2ccc(-c3nc(-c4ccc(C)cc4)co3)cc2)cc1`, for which the max activity is 11.2% [at 0.16 µM]. As for `COc1ccc(CNC2=NCCNC23CCN(S(=O)(=O)c2cccs2)CC3)cc1`, the figure is -8.27% [at 0.35 µM]; as for `CCc1ccc(S(=O)(=O)N2CCC3(CC2)NCCN=C3NCc2cccc(OC)c2)cc1`, -9.5% [at 0.68 µM]; as for `Cc1ccc(S(=O)(=O)N2CCC3(CC2)NCCN=C3NCc2cccc(F)c2)c(C)c1`, -19.4% [at 10 µM]. As for `Cc1ccc(S(=O)(=O)N2CCC3(CC2)NCCN=C3NCc2ccc(F)cc2)c(C)c1`, the figure is -23.4%; as for `CN(C)C(=O)c1ccc(-c2ccc([C@H]3[C@@H](CO)N4C(=O)CN(C(=O)CC5CC5)C[C@@H]34)cc2)cc1`, 20.3%.

Regarding `Cc1cnc(N2C[C@@H](c3ccccc3)[C@@]3(CCNC3=O)C2)nc1`, the max activity is 22.8%. For `Cc1ccc(-n2ncc3c(NCC4CCCO4)ncnc32)c(C)c1` (centres undefined) the value was 9.91% [at 0.16 µM]; for `COc1ccc(CNC(=O)CCC2N=C3c4ccccc4N=C(SCc4cc(=O)n5cc(Cl)ccc5n4)N3C2=O)cc1` (centres undefined), -8.86% [at 1.35 µM].

Regarding `CSc1ccc(-c2noc(-c3nnn(Cc4nc(-c5cccc(C)c5)oc4C)c3C)n2)cc1`, the max activity is -16.4% [at 0.16 µM]. For the compound `Cc1ccc(OCC(=O)Nc2cncc(-c3nc4ccccc4o3)c2)cc1`, the max activity is 10.2% [at 1.35 µM]. For `Cc1nc(CCNC(=O)[C@H]2CCCN2S(=O)(=O)c2ccc3c(c2)CCCC3)cs1` the value was 26.6% [at 0.35 µM].
